CYP2C19 inh: human CYP2C19 inhibition | P33261 | CYP2C19 Supersomes, luciferin-H EGE luminescence, 30 min | inhibition, % at 5 µM | 96,000 compounds, 21% hits;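 active means CYP2C19 inhibition above a set limit at 5 µM in the primary screen, cut at about 50% in these data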;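 further: plate controls were negative control wells for no effect and 2.5 mM tranylcypromine positive control for full effect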
sEH inh: inhibitors of human soluble epoxide hydrolase | recombinant human sEH enzymatic activity assay | inhibition, % at 2 µM | 91,000 compounds, 0.34% hits | AID 707; in the data active means inhibition above about 80%
Target sequence (P34913 whole entry, looked up): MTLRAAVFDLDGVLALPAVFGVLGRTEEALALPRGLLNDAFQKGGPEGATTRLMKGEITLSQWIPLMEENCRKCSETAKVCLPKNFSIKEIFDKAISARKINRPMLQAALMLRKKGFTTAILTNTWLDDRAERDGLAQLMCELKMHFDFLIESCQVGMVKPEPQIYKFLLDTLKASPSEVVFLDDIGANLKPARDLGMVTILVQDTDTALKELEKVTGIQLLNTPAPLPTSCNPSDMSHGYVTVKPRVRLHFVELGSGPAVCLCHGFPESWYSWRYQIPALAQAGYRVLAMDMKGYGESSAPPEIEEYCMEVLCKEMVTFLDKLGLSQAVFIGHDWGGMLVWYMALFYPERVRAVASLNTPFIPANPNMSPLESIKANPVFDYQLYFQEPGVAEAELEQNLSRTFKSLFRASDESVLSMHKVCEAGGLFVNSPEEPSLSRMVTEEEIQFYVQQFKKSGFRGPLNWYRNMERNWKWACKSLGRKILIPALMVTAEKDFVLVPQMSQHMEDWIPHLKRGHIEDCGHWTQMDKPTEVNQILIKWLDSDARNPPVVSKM
CYP2C9 inh: blocks human cytochrome P450 2C9; CYP2C9 Supersomes, luciferin-H conversion, luminescence; inhibition, % at 5 µM; 96,000 compounds, 20% hits; AID 777;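 active means blocking of liver enzyme CYP2C9 beyond about 50% at 5 µM, limit read from the data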
CYP2C9 act: activators of human CYP2C9; P11712; recombinant CYP2C9, luciferin-H conversion, luminescence; stronger effect = higher value; factor 1 = untreated enzyme, 0 = blocked; 96,000 compounds, 1.4% hits; AID 1024; activation factor at 5 µM;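 active means activation factor of 2 or more for CYP2C9 at a 5 µM dose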;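 further: 0 = sulfaphenazole-blocked wells and 1 = vehicle-only wells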
CYP2C19 act: increases human CYP2C19 enzyme activity | activation factor at 5 µM | 96,000 tested, under 10 active | P33261 | recombinant CYP2C19, luciferin-H EGE luminescence; stronger effect = higher value; 0 = fully inhibited enzyme, 1 = untreated enzyme;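 active means activation factor of at least 2 at 5 µM in the primary screen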;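 further: 0 = wells with 2.5 mM tranylcypromine and 1 = vehicle-only wells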
sEH act: soluble epoxide hydrolase (human) activation; purified human sEH enzymatic activity, activator screen; AID 717; 91,000 compounds, 0.04% hits; activation, % at 2 µM; in the data active means activation above about 37%
* marks the source's active call; other numbers are inactive results; · = not tested or not shown. This is a sample that favours compounds with a hit; in the whole collection about 27% have one here.

SMILES	CYP2C19 inh	sEH inh	CYP2C9 inh	CYP2C9 act	CYP2C19 act	sEH act
O=C(COC(=O)CSCC(=O)N1CCCCC1)NCc1ccc(F)cc1	50.8*	16.8	3.6	1	0.5	-18.4
COC(=O)c1ccccc1NC(=O)N1CCN(C(=O)c2ccco2)CC1	52.1*	·	1.0	1	0.5	·
CC(NC(=O)C1CCN(c2nnc(-n3cccc3)s2)CC1)C12CC3CC(CC(C3)C1)C2 (configuration not stated)	14.2	5.4	9.0	0.9	0.9	-8.3
CSc1ccccc1NC(=O)c1cc(C)on1	18.1	-4.9	-142.7	2.4*	0.8	4.4
Cc1ccc(Cn2ccc(NC(=O)c3cc(C)on3)n2)cc1	70.1*	-10.8	62.0*	0.4	0.3	13.2
CC(/C=N/NC(=O)c1cc(-c2ccncc2)nc2ccccc12)=C\c1ccco1	95.6*	10.0	99.9*	0	0	-8.0
CCOC(=O)N1CCN(c2nc3ccccc3nc2C(C#N)S(=O)(=O)c2ccc(C)cc2)CC1 (configuration not stated)	33.2	5.8	92.3*	0.1	0.7	-7.0
Cc1cc(NC(=O)CN2C(=O)NC(C)(c3ccccc3)C2=O)no1 (configuration not stated)	6.8	3.4	48.1	0.5	0.9	-2.0
CCS(=O)(=O)/N=C(\N)c1ccccc1	5.1	-2.3	-23.0	1.2	0.9	1.5
Cc1ccc(S(=O)(=O)NC(C)CCc2ccccc2)cc1 (configuration not stated)	10.3	1.2	40.4	0.6	0.9	1.2
Cc1ccc(C(=O)Nc2cc(Cl)ccc2N2CCCCC2)s1	30.7	5.8	29.2	0.7	0.7	-7.6
O=C(O)/C=C\C(=O)Nc1ccccc1C(=O)N1CCN(c2ccc(Cl)cc2)CC1	34.5	-9.4	58.0*	0.4	0.7	11.8
CCOC(=O)N1CCN(S(=O)(=O)c2ccc3c(c2)oc(=O)n3C)CC1	58.5*	-2.6	-0.1	1	0.4	1.0
O=C(CC(c1ccccc1)c1ccccc1O)NCc1ccco1 (configuration not stated)	49.3	-6.1	51.3*	0.5	0.5	9.6
O=[N+]([O-])c1ccc(Cl)c(/C=N/N2CCN(c3ccccc3)CC2)c1	17.0	-4.3	-193.9	2.9*	0.8	6.4
CCCCCOCC1CC(C/C(C)=N/Nc2nc(-c3ccccc3)cs2)C(=O)O1 (configuration not stated)	28.1	3.3	36.9	0.6	0.7	-1.0
CC1(C)Cc2c(C#N)c(N3CCN(C(=O)c4ccccc4Cl)CC3)nc(-c3ccco3)c2CS1	21.8	-16.9	70.5*	0.3	0.8	17.8
CN(C(=O)c1cccc(C#N)c1)c1nnc(-c2cnccn2)s1	8.6	-5.5	-4.6	1	0.9	5.8
O=C1OCC2=C1C(c1ccc(F)cc1)Sc1ccccc1N2 (configuration not stated)	76.6*	3.1	75.2*	0.2	0.2	-2.0
COC(=O)c1c(C(=O)OC)c2ccncn2c1Cl	80.7*	0.7	80.0*	0.2	0.2	0.7
Cc1ccnc(NC(=O)Nc2cccc(F)c2)c1	32.7	17.1	16.2	0.8	0.7	-17.9
CC(=O)Oc1c(Cl)c(N2CCOCC2)c(OC(C)=O)c2ccccc12	52.0*	·	25.8	0.7	0.5	·
CCN(CCNC(=O)Cn1c(=O)sc2ccccc21)c1ccccc1	68.1*	13.9	5.9	0.9	0.3	-10.2
CN(C1CCS(=O)(=O)C1)S(=O)(=O)c1cccc2nsnc12 (configuration not stated)	-3.0	-11.4	-9.8	1.1	1	9.4
Cc1occc1C(=O)NCCCCNC(=O)c1ccoc1C	0.7	11.7	3.3	1	1	-9.4
SMILES	CYP2C19 inh	sEH inh	CYP2C9 inh	CYP2C9 act	CYP2C19 act	sEH act
O=C(CCS(=O)(=O)c1ccc(Br)s1)NC1CCCCCC1	-10.1	33.0	1.7	1	1.1	-34.5
O=C(NC12CC3CC(CC(C3)C1)C2)c1ccc(S(=O)(=O)N2CCOCC2)cc1	-6.1	·	0.3	1	1.1	·
CC(C)OC(=O)CCC1(C(=O)O)CCC(=O)NC1 (configuration not stated)	-12.5	·	-14.9	1.1	1.1	·
COc1ccc(-c2cc(C(=O)O)[nH]n2)cc1OC	-1.6	2.4	4.1	1	1	0.0
COc1cc(NC(=O)c2ccco2)ccc1NC(=O)c1ccccc1Cl	51.2*	-0.3	71.6*	0.3	0.5	4.2
Cc1ccc(C(=O)Nc2ccccc2C(=O)NC(C(=O)O)C(C)C)cc1 (configuration not stated)	·	3.2	·	·	·	-2.0
Cc1c(Cl)cccc1-n1c(SCC(=O)NCc2cccs2)nnc1-c1ccncc1	96.8*	23.0	76.6*	0.2	0	-22.1
CCOC(=O)Nc1ccc(S(=O)(=O)Nc2nccc(C)n2)cc1	-9.2	-3.6	24.1	0.8	1.1	2.9
Cc1occc1C(=O)NCCc1cccc(Cl)c1	91.6*	15.4	63.6*	0.4	0.1	-16.5
Cc1ccc(-c2nnn(CC(=O)NC3CCCc4ccccc43)n2)cc1 (configuration not stated)	28.7	-1.4	15.8	0.8	0.7	-0.1
CCC(c1nnnn1Cc1ccc2c(c1)OCO2)N1CCN(c2ccccc2)CC1 (configuration not stated)	68.3*	-4.2	81.1*	0.2	0.3	3.8
Cn1c(SCC(=O)NCc2cccs2)nnc1-c1ccncc1	13.2	6.6	4.7	1	0.9	-3.8
COc1ccc(S(=O)(=O)N(CC(=O)N2CCN(c3ccccc3OC)CC2)c2ccccc2)cc1	84.7*	·	86.8*	0.1	0.2	·
COc1cccc(C2CC(c3ccc(C)cc3)Nc3nc(N)nn32)c1 (configuration not stated)	8.7	·	-2.6	1	0.9	·
CCOc1ccc(NC(=O)CSc2nnc(Cn3cnc4ccccc43)n2C)cc1	·	37.1	·	·	·	-35.0
CC1CN(C(=O)CSc2nc(-c3ccc(F)cc3)cs2)CC(C)O1 (configuration not stated)	78.9*	2.8	10.0	0.9	0.2	-1.4
Cc1ccc(-c2nnc3sc(C4COc5ccccc5O4)nn23)cc1 (configuration not stated)	2.0	·	-1.1	1	1	·
O=C1CC(Nc2ccccc2)C(=O)N1Cc1ccccc1 (configuration not stated)	91.3*	-8.9	24.4	0.8	0.1	6.3
O=C(O)C1C2C=CC(O2)C1C(=O)Nc1ccc(S(=O)(=O)N2CCc3ccccc32)cc1 (configuration not stated)	13.3	6.5	-23.6	1.2	0.9	-7.1
CC1CCc2sc(C(=O)NCc3ccc(F)cc3)cc2C1 (configuration not stated)	16.6	12.4	17.5	0.8	0.8	-13.9
CC1CCN(C(=O)CSCc2ccc(Cl)cc2)CC1	20.4	-6.8	-6.6	1.1	0.8	6.6
